This is a sample that favours compounds with a hit; in the whole collection about 2.5% have one here.
TROY signal inh: blocks TROY-dependent signaling in reporter cells; Q293 LMP1-TROYcd NF-kB luciferase reporter, 4 h; inhibition, % at 10 µM; 360,000 tested, 0.98% active; AID 1347056;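 active = compounds whose plate-normalised and pattern-corrected inhibition of the luciferase reporter signal at the single screening dose is 50% or more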
EBV LMP1 NFkB: inhibitors of Epstein-Barr LMP1-induced NF-kappaB reporter | LMP1-induced NF-kappaB luciferase reporter cells, luminescence | inhibition, % at 12.5 µM | 350,000 tested, 0.69% active | AID 504558; in the data active = inhibition above about 41%;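 note: 0% = neutral control wells and 100% = reference inhibitor control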
TWEAK Fn14 block: inhibitors of TWEAK-Fn14 interaction signaling. TWEAK-stimulated Fn14 reporter cells, luciferase luminescence, 8 h. inhibition, % at 10 µM. 360,000 tested, 2% active. AID 1159606; in the data active = inhibition above about 50%
EWS-Fli inh: blocks EWS/Fli oncoprotein-driven transcription; inhibition, % at 12.6 µM; A673 NR0B1-luciferase reporter, viability-normalised; 350,000 tested, 0.67% active;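 active = mean inhibition of at least 50% after viability correction, with every replicate also passing that limit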;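 note: firefly luciferase signal divided by Alamar Blue viability fluorescence both relative to DMSO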
LGR2 inh: Drosophila LGR2 receptor signaling inhibition; 380,000 tested, 0.35% active; inhibition, % at 9.99 µM; HEK293 LGR2, CRE-luciferase, bursicon-stimulated, 4 h;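 active = drop in luminescence signal, shown as inhibition above about 50% in the replicate tests, limit read from the data, passing the limit was not always enough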;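 note: agonist challenge used bursicon conditioned medium at about half maximal strength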
* = called active by the depositor; ? = inconclusive; . = no result shown.

SMILES	TROY signal inh	EBV LMP1 NFkB	TWEAK Fn14 block	EWS-Fli inh	LGR2 inh
CCCNC1=C(N(C(C)=O)c2cccc(F)c2)C(=O)c2ccccc2C1=O	18	10	79*	7	12
Cc1ccnc(NC(=O)c2ccc(C(=O)c3ccccc3)cc2)c1	61*	50*	88*	?	55*
Cc1cc(C)cc(NS(=O)(=O)c2ccc(-c3cnc(C4CC4)o3)cc2)c1	56*	18	42	.	-26
C[C@H](CO)N1C[C@H](C)[C@@H](CN(C)C(=O)c2ccncc2)Oc2ncc(C#CC3CCCCC3)cc2C1=O	.	.	.	-5	10
COc1cccc(N/C=C/C(=O)c2ccc(Br)cc2)c1	-46	-31	31	.	.
C=CCn1c(NCCc2ccccc2)nc2c1c(=O)n(C)c(=O)n2C	38	37	46	.	.
CC(C)NC(=O)N(C)C[C@H]1Oc2ccc(NC(=O)Nc3ccc(C(F)(F)F)cc3)cc2C(=O)N([C@@H](C)CO)C[C@H]1C	.	.	.	-5	-7
C[C@H]1CN([C@@H](C)CO)C(=O)c2cccc(NC(=O)Nc3ccc4c(c3)OCO4)c2O[C@H]1CN(C)S(=O)(=O)c1ccc(F)cc1	.	.	.	-13	7
COc1cc(NC(=S)N2CCN(CCO)CC2)cc(OC)c1	7	69*	-1	4	-2
N#Cc1cc2c(nc1SCC(=O)N1CCCCC1)CCCC2	2	-6	-7	.	.
COc1ccc(C(=O)NC(=S)NNC(=O)c2ccc3ccccc3n2)cc1	-31	49*	-15	-5	-5
Cn1c(/C=C/c2ccc(Cl)cc2Cl)c([N+](=O)[O-])c(=O)n(C)c1=O	9	-30	73*	38	56*
COC(=O)C[C@@H]1CC[C@@H]2[C@H](COc3ccc(NC(=O)Nc4ccccc4C)cc3C(=O)N2C)O1	.	.	.	-8	14
COc1cccc(N2CCN(C(=O)c3ccc(CS(=O)c4ccccc4C)o3)CC2)c1 (configuration not stated)	6	29	-4	58*	-2
c1cncc(-c2nc(-c3ccc4c(c3)OCCO4)cs2)c1	-38	-12	52*	-69	-67
COc1ccc([N+](=O)[O-])cc1NCc1c(F)cccc1F	4	-2	59*	8	8
CN(Cc1ccccc1)C(=O)N[C@@H](Cc1ccccc1)C(=O)O	.	-4	81*	.	.
COc1ccc(NC(=O)c2cc(-c3ccccc3O)n[nH]2)cc1Cl	-24	4	1	22	-27
Cc1ccc2[nH]cc(C(=O)CN3CCOCC3)c2c1	-7	1	22	7	9
COc1ccc(NC(=O)N(C)C[C@@H]2Oc3ccc(NS(=O)(=O)c4cn(C)cn4)cc3CC(=O)N([C@@H](C)CO)C[C@@H]2C)cc1	.	.	.	2	5
CCCC#Cc1ccc2c(c1)[C@@H]1[C@@H](CCN1S(=O)(=O)c1ccc(C)cc1)[C@@H](CO)N2C	.	.	.	2	-8
O=C(C1CC(=O)N(c2ccc3c(c2)OCCO3)C1)N1CCN(S(=O)(=O)c2cccc(F)c2)CC1 (configuration not stated)	1	-1	18	9	-7
O=C(/C=C/c1ccc([N+](=O)[O-])cc1)Nc1ncc([N+](=O)[O-])s1	40	13	66*	25	94*
CC(C)NC(=O)Nc1ccc2c(c1)C(=O)N([C@@H](C)CO)C[C@H](C)[C@H](CN(C)S(=O)(=O)c1ccc(F)cc1)OCCCC[C@H](C)O2	.	.	.	11	11
O=C(C1CC(=O)N(c2ccc3c(c2)OCCO3)C1)N1CCN(S(=O)(=O)c2ccccc2F)CC1 (configuration not stated)	49	10	83*	31	3
SMILES	TROY signal inh	EBV LMP1 NFkB	TWEAK Fn14 block	EWS-Fli inh	LGR2 inh
CN(C)CCCN=Cc1c(-c2ccccc2)[nH]n(-c2nc3ccccc3s2)c1=O	10	-14	62*	21	.
CN(C(=O)/C=C/c1cnc2ccccc2c1)C1CCCCC1	32	17	52*	-7	37
COc1ccc(C(=O)CC(Sc2ccccc2N)c2ccc(OC)cc2)cc1 (configuration not stated)	13	-73	80*	38	68*
COc1ccccc1/C=N/NC(=O)CSc1ccc2ccccc2n1	49	-17	52*	-29	-14
Clc1ccc2nc(N3CCCCC3)[nH]c2c1	-40	-20	27	.	-10
COc1cccc(-c2cnc(C(O)c3ccc(C)cc3)[nH]2)c1 (configuration not stated)	-35	.	3	-12	-39
CCOc1ccc(NS(=O)(=O)c2cnc(Cl)c(Cl)c2)cc1	29	5	53*	.	18
C[C@@H]1CN([C@@H](C)CO)C(=O)c2cc(NC(=O)Cc3ccccc3)ccc2O[C@@H](C)CCCCO[C@H]1CN(C)Cc1ccc(C(F)(F)F)cc1	.	.	.	16	4

Bioassay records deposited in PubChem BioAssay by several laboratories.
